# According to ChEMBL document CHEMBL1961873, “Compounds: GSK PKIS; Assays: Nanosyn kinase panel” (2012):
# Legend:
# [1] = biological target: T1, Tyrosine-protein kinase receptor TYRO3 (Homo sapiens) (UniProt Q06418); conditions: at 1 µM
# T1 sequence (whole entry): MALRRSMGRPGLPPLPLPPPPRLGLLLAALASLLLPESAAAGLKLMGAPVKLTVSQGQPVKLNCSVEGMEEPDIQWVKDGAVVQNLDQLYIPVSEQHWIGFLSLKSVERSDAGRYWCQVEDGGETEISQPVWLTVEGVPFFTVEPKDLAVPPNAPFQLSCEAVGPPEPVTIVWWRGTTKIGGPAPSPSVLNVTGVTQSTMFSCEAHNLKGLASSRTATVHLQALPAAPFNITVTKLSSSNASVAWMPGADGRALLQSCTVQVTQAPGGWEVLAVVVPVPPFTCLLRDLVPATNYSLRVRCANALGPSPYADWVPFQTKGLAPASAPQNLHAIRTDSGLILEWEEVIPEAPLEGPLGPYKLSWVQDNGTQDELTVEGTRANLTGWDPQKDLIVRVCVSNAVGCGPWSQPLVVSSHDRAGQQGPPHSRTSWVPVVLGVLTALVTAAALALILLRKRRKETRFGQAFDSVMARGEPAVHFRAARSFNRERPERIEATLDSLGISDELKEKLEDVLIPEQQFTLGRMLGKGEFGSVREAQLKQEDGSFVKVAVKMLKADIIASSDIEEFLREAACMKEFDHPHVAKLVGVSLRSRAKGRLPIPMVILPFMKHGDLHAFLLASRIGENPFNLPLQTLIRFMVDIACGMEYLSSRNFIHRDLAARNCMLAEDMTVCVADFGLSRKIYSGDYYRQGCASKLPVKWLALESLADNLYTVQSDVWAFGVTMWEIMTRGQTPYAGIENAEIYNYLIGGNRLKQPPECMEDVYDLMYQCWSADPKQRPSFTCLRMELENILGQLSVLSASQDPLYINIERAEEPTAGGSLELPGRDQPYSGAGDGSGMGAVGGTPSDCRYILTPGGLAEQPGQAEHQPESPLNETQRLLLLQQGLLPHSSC
# [2] = biological target: Tyrosine-protein kinase Yes (Homo sapiens) (UniProt P07947); conditions: at 0.1 µM
# Chain of Tyrosine-protein kinase Yes (Homo sapiens) (P07947 2-543 limits assumed): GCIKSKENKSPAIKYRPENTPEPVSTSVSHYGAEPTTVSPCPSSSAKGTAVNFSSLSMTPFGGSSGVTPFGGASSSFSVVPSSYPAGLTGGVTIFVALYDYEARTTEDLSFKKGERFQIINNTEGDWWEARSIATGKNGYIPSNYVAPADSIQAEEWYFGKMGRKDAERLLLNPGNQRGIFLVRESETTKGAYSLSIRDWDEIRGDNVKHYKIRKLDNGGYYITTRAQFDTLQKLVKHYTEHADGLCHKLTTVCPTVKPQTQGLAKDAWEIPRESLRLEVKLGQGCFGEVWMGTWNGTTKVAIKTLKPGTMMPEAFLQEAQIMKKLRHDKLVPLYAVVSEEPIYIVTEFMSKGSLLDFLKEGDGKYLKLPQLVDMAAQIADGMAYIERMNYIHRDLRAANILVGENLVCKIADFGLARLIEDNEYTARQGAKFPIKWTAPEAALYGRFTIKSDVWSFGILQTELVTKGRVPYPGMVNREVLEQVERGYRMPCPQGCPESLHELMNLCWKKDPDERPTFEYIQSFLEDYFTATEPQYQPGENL
# [3] = biological target: Tyrosine-protein kinase Yes (Homo sapiens) (UniProt P07947); conditions: at 1 µM
# [4] = biological target: T2, Tyrosine-protein kinase ZAP-70 (Homo sapiens) (UniProt P43403); conditions: at 0.1 µM
# T2 sequence (whole entry): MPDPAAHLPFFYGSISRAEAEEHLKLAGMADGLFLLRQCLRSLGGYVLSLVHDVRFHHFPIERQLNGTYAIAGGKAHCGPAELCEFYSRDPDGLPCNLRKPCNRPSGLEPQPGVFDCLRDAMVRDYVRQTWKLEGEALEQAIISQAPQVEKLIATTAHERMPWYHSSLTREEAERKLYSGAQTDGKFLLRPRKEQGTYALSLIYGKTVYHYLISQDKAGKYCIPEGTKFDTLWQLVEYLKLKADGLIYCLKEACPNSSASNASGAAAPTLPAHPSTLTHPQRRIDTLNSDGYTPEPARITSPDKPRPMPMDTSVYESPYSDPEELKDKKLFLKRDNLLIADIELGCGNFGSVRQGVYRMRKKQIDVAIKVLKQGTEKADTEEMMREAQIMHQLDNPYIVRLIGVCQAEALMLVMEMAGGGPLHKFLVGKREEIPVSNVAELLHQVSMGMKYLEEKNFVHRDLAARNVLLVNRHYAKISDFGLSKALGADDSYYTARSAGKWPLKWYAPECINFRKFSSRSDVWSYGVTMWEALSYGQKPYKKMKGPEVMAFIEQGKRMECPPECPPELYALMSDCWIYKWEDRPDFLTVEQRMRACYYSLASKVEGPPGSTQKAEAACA
# [5] = biological target: T2, Tyrosine-protein kinase ZAP-70 (Homo sapiens); conditions: at 1 µM
# [6] = biological target: Serine/threonine-protein kinase B-raf (Homo sapiens) (UniProt P15056); conditions: at 0.1 µM
# Chain of Serine/threonine-protein kinase B-raf (Homo sapiens) (P15056 whole entry): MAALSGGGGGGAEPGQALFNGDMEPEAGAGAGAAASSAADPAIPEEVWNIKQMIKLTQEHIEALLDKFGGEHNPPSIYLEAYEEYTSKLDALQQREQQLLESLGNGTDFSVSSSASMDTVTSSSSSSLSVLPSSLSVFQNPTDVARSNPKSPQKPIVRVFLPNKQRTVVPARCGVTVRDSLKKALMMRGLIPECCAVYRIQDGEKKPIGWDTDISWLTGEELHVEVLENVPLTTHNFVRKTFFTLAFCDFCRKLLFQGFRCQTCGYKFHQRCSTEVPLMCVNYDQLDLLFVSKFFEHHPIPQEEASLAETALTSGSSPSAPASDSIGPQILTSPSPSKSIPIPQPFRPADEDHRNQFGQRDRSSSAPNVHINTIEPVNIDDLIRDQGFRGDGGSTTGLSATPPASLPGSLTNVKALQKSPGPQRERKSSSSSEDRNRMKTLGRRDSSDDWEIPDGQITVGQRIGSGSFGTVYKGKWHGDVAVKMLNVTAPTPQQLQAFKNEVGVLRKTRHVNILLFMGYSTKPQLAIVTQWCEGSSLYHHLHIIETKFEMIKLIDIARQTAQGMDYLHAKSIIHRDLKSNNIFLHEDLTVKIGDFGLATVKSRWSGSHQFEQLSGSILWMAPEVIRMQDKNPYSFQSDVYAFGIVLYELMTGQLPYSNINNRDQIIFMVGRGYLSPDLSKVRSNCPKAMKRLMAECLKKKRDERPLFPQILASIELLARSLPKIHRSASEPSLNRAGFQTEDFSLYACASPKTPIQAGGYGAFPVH
# [7] = biological target: Serine/threonine-protein kinase B-raf (Homo sapiens) (UniProt P15056); conditions: at 1 µM
# [8] = system: Serine/threonine-protein kinase B-raf (Homo sapiens), P15056 [V600E]; conditions: at 0.1 µM
# Chain of Serine/threonine-protein kinase B-raf (Homo sapiens), P15056 [V600E] (P15056 whole entry V600E): as the sequence (P15056 whole entry) above, with V600E counted along it
# [9] = system: Serine/threonine-protein kinase B-raf (Homo sapiens), P15056 [V600E]; conditions: at 1 µM
# [10] = biological target: RAF proto-oncogene serine/threonine-protein kinase (Homo sapiens) (UniProt P04049); conditions: at 0.1 µM
# Chain of RAF proto-oncogene serine/threonine-protein kinase (Homo sapiens) (P04049 whole entry): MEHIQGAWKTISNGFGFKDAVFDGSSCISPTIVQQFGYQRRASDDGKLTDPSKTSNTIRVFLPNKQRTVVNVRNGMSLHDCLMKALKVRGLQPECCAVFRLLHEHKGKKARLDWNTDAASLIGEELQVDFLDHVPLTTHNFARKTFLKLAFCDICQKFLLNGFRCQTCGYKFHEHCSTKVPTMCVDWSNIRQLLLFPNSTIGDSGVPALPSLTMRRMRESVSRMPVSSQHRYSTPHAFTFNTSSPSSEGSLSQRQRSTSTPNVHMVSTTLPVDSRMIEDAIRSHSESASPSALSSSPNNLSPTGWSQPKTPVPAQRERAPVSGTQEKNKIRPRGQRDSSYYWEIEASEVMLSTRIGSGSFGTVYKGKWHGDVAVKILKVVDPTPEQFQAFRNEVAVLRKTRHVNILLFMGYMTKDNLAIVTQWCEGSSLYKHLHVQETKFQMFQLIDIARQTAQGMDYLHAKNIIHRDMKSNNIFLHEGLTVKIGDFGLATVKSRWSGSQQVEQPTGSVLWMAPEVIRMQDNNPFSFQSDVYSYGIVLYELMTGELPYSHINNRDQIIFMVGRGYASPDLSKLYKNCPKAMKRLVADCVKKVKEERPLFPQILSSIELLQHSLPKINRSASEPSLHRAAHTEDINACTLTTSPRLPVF
# [11] = biological target: RAF proto-oncogene serine/threonine-protein kinase (Homo sapiens) (UniProt P04049); conditions: at 1 µM
# [12] = biological target: T3, Interleukin-1 receptor-associated kinase 4 (Homo sapiens) (UniProt Q9NWZ3); conditions: at 0.1 µM
# T3 sequence (whole entry): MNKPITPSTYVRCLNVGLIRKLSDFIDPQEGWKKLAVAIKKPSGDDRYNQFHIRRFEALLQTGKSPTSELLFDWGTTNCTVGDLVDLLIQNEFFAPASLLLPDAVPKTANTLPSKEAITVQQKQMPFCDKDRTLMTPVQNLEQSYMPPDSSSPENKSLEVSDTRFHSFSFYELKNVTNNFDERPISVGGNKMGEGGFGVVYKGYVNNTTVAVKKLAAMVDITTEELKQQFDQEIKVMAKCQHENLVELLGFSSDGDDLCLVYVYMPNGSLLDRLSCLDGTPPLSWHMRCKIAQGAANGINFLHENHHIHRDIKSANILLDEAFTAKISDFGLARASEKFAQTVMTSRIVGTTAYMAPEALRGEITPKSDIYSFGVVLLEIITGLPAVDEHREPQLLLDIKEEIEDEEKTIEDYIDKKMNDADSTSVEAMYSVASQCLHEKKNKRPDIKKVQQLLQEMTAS
# [13] = biological target: T3, Interleukin-1 receptor-associated kinase 4 (Homo sapiens); conditions: at 1 µM
# [14] = biological target: Leucine-rich repeat serine/threonine-protein kinase 2 (Homo sapiens) (UniProt Q5S007); conditions: at 0.1 µM
# Chain of Leucine-rich repeat serine/threonine-protein kinase 2 (Homo sapiens) (Q5S007 whole entry): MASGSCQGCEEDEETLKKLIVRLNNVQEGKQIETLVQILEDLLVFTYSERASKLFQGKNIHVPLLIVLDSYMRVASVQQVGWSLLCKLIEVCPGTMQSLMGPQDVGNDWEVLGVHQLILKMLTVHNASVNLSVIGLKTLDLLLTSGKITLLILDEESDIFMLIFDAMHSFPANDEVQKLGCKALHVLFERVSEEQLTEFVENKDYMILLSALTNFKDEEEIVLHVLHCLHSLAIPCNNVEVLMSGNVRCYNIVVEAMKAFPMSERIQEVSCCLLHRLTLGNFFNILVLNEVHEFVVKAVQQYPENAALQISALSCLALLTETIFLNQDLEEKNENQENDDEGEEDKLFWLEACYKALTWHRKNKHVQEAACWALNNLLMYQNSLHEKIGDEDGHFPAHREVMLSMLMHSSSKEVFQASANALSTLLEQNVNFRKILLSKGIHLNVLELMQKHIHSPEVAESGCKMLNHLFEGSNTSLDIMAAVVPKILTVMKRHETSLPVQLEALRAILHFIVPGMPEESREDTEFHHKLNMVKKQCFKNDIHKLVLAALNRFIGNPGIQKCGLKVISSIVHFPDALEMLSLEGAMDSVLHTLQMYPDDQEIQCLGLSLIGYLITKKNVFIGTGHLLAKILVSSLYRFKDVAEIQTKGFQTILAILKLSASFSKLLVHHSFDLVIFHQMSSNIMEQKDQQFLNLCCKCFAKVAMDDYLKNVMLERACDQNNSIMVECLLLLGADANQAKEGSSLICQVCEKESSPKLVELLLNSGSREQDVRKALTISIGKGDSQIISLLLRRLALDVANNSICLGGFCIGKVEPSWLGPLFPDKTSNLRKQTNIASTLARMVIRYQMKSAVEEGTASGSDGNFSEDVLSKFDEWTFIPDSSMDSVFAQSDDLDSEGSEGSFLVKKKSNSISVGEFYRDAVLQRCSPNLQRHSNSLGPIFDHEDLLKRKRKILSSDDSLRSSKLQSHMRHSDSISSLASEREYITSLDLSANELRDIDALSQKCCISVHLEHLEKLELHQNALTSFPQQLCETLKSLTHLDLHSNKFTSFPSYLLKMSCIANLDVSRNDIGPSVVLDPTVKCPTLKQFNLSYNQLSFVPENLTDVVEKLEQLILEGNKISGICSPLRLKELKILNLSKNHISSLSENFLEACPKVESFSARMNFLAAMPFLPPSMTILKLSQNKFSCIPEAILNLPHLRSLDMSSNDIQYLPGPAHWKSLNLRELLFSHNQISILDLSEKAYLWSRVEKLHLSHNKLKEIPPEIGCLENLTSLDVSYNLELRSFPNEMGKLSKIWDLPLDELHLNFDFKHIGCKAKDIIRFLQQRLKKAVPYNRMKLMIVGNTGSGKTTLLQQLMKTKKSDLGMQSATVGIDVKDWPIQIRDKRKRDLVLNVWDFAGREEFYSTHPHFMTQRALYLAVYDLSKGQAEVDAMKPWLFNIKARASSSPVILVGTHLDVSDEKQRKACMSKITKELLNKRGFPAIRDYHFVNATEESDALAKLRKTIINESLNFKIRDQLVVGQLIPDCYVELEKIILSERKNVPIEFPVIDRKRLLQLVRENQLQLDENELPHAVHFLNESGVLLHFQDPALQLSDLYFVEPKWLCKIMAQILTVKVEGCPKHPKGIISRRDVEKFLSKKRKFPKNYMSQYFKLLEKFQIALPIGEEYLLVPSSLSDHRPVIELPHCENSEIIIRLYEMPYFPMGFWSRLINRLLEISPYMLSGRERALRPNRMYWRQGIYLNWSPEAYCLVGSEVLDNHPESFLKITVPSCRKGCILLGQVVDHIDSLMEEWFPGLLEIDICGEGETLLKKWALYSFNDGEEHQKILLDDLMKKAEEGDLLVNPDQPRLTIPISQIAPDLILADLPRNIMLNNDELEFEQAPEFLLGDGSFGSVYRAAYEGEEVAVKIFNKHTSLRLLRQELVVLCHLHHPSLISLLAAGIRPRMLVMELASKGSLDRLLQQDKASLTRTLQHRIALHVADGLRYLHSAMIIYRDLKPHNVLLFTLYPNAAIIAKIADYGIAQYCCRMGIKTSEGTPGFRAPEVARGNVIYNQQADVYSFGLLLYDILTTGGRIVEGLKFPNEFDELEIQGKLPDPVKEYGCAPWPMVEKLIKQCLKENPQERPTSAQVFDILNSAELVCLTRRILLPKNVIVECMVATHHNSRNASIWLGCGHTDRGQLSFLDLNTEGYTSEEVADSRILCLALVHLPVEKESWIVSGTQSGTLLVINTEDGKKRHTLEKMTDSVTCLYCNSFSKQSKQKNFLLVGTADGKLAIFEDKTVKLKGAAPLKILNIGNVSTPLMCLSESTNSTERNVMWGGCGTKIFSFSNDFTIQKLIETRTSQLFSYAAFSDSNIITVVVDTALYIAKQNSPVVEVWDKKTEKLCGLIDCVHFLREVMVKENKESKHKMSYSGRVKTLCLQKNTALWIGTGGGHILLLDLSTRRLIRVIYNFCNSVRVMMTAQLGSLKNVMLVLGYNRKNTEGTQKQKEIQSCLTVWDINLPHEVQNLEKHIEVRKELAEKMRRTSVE
# [15] = biological target: Leucine-rich repeat serine/threonine-protein kinase 2 (Homo sapiens) (UniProt Q5S007); conditions: at 1 µM
# [16] = system: Leucine-rich repeat serine/threonine-protein kinase 2 (Homo sapiens), Q5S007 [G2019S]; conditions: at 0.1 µM
# Chain of Leucine-rich repeat serine/threonine-protein kinase 2 (Homo sapiens), Q5S007 [G2019S] (Q5S007 whole entry G2019S): as the sequence (Q5S007 whole entry) above, with G2019S counted along it
# [17] = system: Leucine-rich repeat serine/threonine-protein kinase 2 (Homo sapiens), Q5S007 [G2019S]; conditions: at 1 µM
Compound,inhibition [1] [%],inhibition [2] [%],inhibition [3] [%],inhibition [4] [%],inhibition [5] [%],inhibition [6] [%],inhibition [7] [%],inhibition [8] [%],inhibition [9] [%],inhibition [10] [%],inhibition [11] [%],inhibition [12] [%],inhibition [13] [%],inhibition [14] [%],inhibition [15] [%],inhibition [16] [%],inhibition [17] [%]
COC(=O)Nc1nc2cc(Oc3ccc(NC(=O)Nc4cccc(Br)c4)cc3)ccc2[nH]1,15.3,4.4,6.98,5.03,3.22,13,20.6,11.3,20.8,-5.74,44.2,1.75,1.23,8.94,13.4,4.67,10.5
CC(C)c1ccc(Nc2nccc(-c3cnn4ncccc34)n2)cc1,4.27,3.25,6.98,1.01,6.84,4.59,13.7,5.11,11.6,0.59,2.26,-2.06,1.84,9.89,17.9,11.6,44.5
CN(C)c1cc2c(Nc3ccc4c(cnn4Cc4ccccc4)c3)ncnc2cn1,7.51,13.5,49.8,2.63,5.85,3.72,3.71,4.74,4.34,1.64,7.17,3.11,1.57,3.31,9.07,3.44,8.03
Cc1cc(-c2ccccn2)cc(C)c1/C=C/c1cncc(-c2nn[nH]n2)c1,0.93,1.13,11.4,3.62,-2.29,5.62,12.4,4.7,5.23,1.48,0.84,1.97,2.42,1.5,10.7,3.32,8.55
COC(=O)c1ccc2c(c1)C(=Cc1cc(Br)c(O)c(Br)c1)C(=O)N2,12.4,0.08,12.2,3.31,5.41,9.11,19.7,7.27,18.2,3.01,42,1.11,2.79,29.1,88.5,58.3,91.7
Cc1ccc(C(=O)NC2CC2)cc1-c1ccc2[nH]ncc2c1,-0.85,-1.92,-0.56,-3.94,-1.58,-6.03,-6.48,-3.87,-3.07,-2.17,-2.56,-1.84,-0.57,-0.67,2.87,1.11,4.33
Cc1ccc2c(-c3ccnc(Nc4cccc(C(F)(F)F)c4)n3)c(-c3ccccc3)nn2n1,17.5,53.8,91.8,0.09,2.06,6.35,14.1,4.17,8.85,4.15,3.34,2.03,2.78,1.87,7.47,2.59,4.94
Nc1nccc(-c2c(-c3ccc(F)cc3)nn3cc(C(F)(F)F)ccc23)n1,1.24,0.91,1.92,-0.68,-1.16,0.06,0.3,0.14,-0.28,-3.59,-7.59,0.57,0.46,6.4,7.9,6.54,5.03
Cc1ccc(O)cc1Nc1ccnc2ccc(S(C)(=O)=O)cc12,19.1,89.3,99,2.4,1.31,15.3,32.5,13.8,26,-4.03,9.12,4.59,3.6,4.8,18.7,12.5,48
c1ccc(Cc2nc3ccc(Nc4ncnc5ccccc45)cc3[nH]2)cc1,3.79,1.02,9.72,1.42,-1.31,4.95,6.09,4.48,5.36,3.87,8.44,-1.86,1.52,0.2,4.18,3.52,9.17
NS(=O)(=O)c1ccc(N/N=C2\C(=O)Nc3ccc(Cl)cc32)cc1,5.46,1.72,3.69,1.01,3.02,4.45,4.35,5.27,4.36,-0.52,-2.46,1.38,1.48,3.85,14.7,10.2,49.5
COc1cc(/C=N/Nc2ncnc3c2cnn3C(C)C)ccc1O,25.9,11.9,50.8,1.87,4.45,2.16,2.26,2.21,1.64,9.62,1.93,1.12,2.71,2.81,7.64,4.77,19.1
COc1cccc(-n2ncc3c(N/N=C/c4ccc(S(C)(=O)=O)cc4)ncnc32)c1,22.4,31.9,57.4,-3.44,1.31,7.5,16.4,8.25,20.2,-3.03,-5.96,-3.29,1.12,-1.93,-1.56,2.72,6.75
NS(=O)(=O)c1cccc(-c2cc3ccncc3cc2OCc2ccccc2)c1,3.23,0.88,2.73,2.48,4.15,6.76,6.57,5.8,5.78,2.97,0.71,1.17,2.26,4.42,8.85,4.16,8.74
CCn1c(-c2nonc2N)nc2ccc(F)cc21,5.61,4.26,8.39,3.33,2.76,8.45,7.77,9.84,7.05,-0.53,0.22,1.39,2.93,4.04,8.92,4.92,4.42
